Among all 5,500 compounds or so, about 2,000 (36%) were called active. Not shown: some 18% with an inconclusive outcome. Rule as the data show it: active = normalized growth mostly below about 0.91 (no sharp cut-off); inconclusive = no clear call, values can overlap the other calls; inactive = mostly above about 0.92. The list shows a part of the results.
Assay: chemical genetic growth profiling, strain panel (AID 1159580);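 also: tested at 20 µM; growth read once vehicle control cultures reached saturation at 30 °C; 1 = growth at the plate median or of vehicle wells; lower values mean less growth of the strain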
Conditions: S. cerevisiae deletion strains, growth OD

Measured: normalized growth

CCn1cc([N+](=O)[O-])nc1C
inactive: locus YAL013W, strain DEP1, stronger effect = lower value 1 | locus YBR229C, strain ROT2, stronger effect = lower value 1.02 | locus YDL101C, strain DUN1, stronger effect = lower value 1.03 | locus YDR150W, strain NUM1, stronger effect = lower value 1.03 | locus YEL061C, strain CIN8, stronger effect = lower value 0.981 | locus YGR078C, strain PAC10, stronger effect = lower value 1.02 | locus YHR030C, strain SLT2, stronger effect = lower value 1.05 | locus YHR087W, strain rtc3, stronger effect = lower value 0.975 | locus YJR043C, strain POL32, stronger effect = lower value 1.06 | locus YJR075W, strain HOC1, stronger effect = lower value 1 | locus YKL190W, strain CNB1, stronger effect = lower value 1 | locus YLR039C, strain RIC1, stronger effect = lower value 0.987 | locus YLR058C, strain SHM2 (second series), stronger effect = lower value 0.998 | locus YLR085C, strain ARP6, stronger effect = lower value 0.982 | locus YLR262C, strain YPT6, stronger effect = lower value 0.979 | locus YML094W, strain GIM5, stronger effect = lower value 0.968 | locus YMR219W, strain ESC1, stronger effect = lower value 0.983 | locus YMR263W, strain SAP30, stronger effect = lower value 1.01 | locus YNL128W, strain TEP1, stronger effect = lower value 1.02 | locus YNL153C, strain GIM3, stronger effect = lower value 1.02 | locus YNL298W, strain CLA4 (second series), stronger effect = lower value 1 | locus YNL322C, strain KRE1, stronger effect = lower value 0.997 | locus YNR030W, strain Alg12, stronger effect = lower value 0.976 | locus YPL055C, strain LGE1, stronger effect = lower value 1.01 | locus YPL241C, strain CIN2, stronger effect = lower value 1.02 | locus YPR135W, strain CTF4, stronger effect = lower value 1.05
